Measured values published in PubChem BioAssay.
Inconclusive results are not listed. The source made the active and inactive calls.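 Rule for the calls, unless noted: active = normalized viability below 100% at a tested concentration; inactive = the rest.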

Legend:
[1] = drug combination growth inhibition, ovarian cancer – cell-based, oncology-focused library, rucaparib conditional, profiling panel (AID 1508598); settings: patient-derived ovarian cancer cells, CellTiter-Glo viability, 144 h, stronger effect = lower value
[2] = viability loss in pontine glioma line – cell-based, SU-DIPG-XVII, MIPE5.0, CellTiter-Glo, qHTS, dose response (AID 1347060; cut-off not given, nearly all actives have AC50 up to about 26 µM;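 for AC50: cells exposed to compound for 48 hours before viability readout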); settings: CellTiter-Glo ATP luminescence
[3] = viability loss in pontine glioma line – cell-based, JHH-DIPG-1, MIPE4.0, CellTiter-Glo, qHTS, dose response (AID 1347062; cut-off not given, nearly all actives have AC50 up to about 27 µM;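 for AC50: cells exposed to compound for two days before readout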); settings: JHH-DIPG-1 viability, CellTiter-Glo ATP luminescence
[4] = viability loss in pontine glioma line – cell-based, SU-DIPG-XIII, MIPE5.0, CellTiter-Glo, qHTS, dose response (AID 1347064; cut-off not given, nearly all actives have AC50 up to about 23 µM;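 for AC50: cells exposed to compound for 48 hours before the viability read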); settings: CellTiter-Glo ATP luminescence
[5] = growth inhibition of DIPG cells – cell-based, MIPE5.0 library, qHTS (AID 1347068; cut-off not given, nearly all actives have IC50 up to about 30 µM); settings: SU-DIPG-XXV viability
[6] = growth inhibition of DIPG cells – cell-based, MIPE4.0 library, CellTiter-Glo luminescence, qHTS (AID 1347066; cut-off not given, nearly all actives have AC50 up to about 30 µM;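 note: cells exposed to compound for 48 hours before readout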); settings: SU-DIPG-VI viability, CellTiter-Glo ATP luminescence
[7] = JHH-DIPG-1 glioma cell viability, MIPE5.0 library, CellTiter-Glo luminescence, qHTS (AID 1347067; cut-off not given, nearly all actives have AC50 up to about 26 µM;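 note: cells exposed to compound for 48 hours before readout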); settings: JHH-DIPG-1 glioma viability, CellTiter-Glo ATP luminescence
[8] = viability loss with induced miR-34 in A549 – imaging, A549 dox-inducible miR-34, nuclei and caspase counts, primary screen (AID 1347080;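 active = compounds whose cell count with miR-34 switched on is under 0.7 times the count with it off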); settings: A549 miR-34 inducible, Hoechst nuclei count, 48 h
[9] = MELAS cybrid and Rieske KO viability enhancers – cell-based, MELAS cybrids, Rieske KO mouse fibroblasts, CellTiter-Glo, primary screen (AID 1508586;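 active = mean z-score across replicates of 1.96 or higher in either the MELAS or the Rieske mutant cell line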;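 note: z relative to plate mean and SD of compound and empty wells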); settings: low glucose
[10] = viability loss in pontine glioma line – cell-based, SU-DIPG-XXV, MIPE5.0, CellTiter-Glo, qHTS, dose response (AID 1347065; cut-off not given, nearly all actives have AC50 up to about 26 µM;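 note: cells exposed to compound for 48 hours before ATP readout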); settings: CellTiter-Glo ATP luminescence
[11] = at 0.0195 µM, OCI-P5x cells, with rucaparib 20 µM, 100% = cells with rucaparib alone
[12] = at 0.0195 µM, OCI-P5x cells, without rucaparib
[13] = at 0.0781 µM, OCI-C5x cells, with rucaparib 10 µM, 100% = cells with rucaparib alone
[14] = at 0.0781 µM, OCI-C5x cells, without rucaparib
[15] = at 0.0781 µM, OCI-P5x cells, with rucaparib 20 µM, 100% = cells with rucaparib alone
[16] = at 0.0781 µM, OCI-P5x cells, without rucaparib
[17] = at 0.313 µM, OCI-C5x cells, with rucaparib 10 µM, 100% = cells with rucaparib alone
[18] = at 0.313 µM, OCI-C5x cells, without rucaparib
[19] = at 0.313 µM, OCI-P5x cells, with rucaparib 20 µM, 100% = cells with rucaparib alone
[20] = at 0.313 µM, OCI-P5x cells, without rucaparib
[21] = at 1.25 µM, OCI-C5x cells, with rucaparib 10 µM, 100% = cells with rucaparib alone
[22] = at 1.25 µM, OCI-C5x cells, without rucaparib
[23] = at 1.25 µM, OCI-P5x cells, with rucaparib 20 µM, 100% = cells with rucaparib alone
[24] = at 1.25 µM, OCI-P5x cells, without rucaparib
[25] = at 5 µM, OCI-C5x cells, with rucaparib 10 µM, 100% = cells with rucaparib alone
[26] = at 5 µM, OCI-C5x cells, without rucaparib
[27] = at 5 µM, OCI-P5x cells, with rucaparib 20 µM, 100% = cells with rucaparib alone
[28] = at 5 µM, OCI-P5x cells, without rucaparib

In the case of `Cc1cnc(Nc2ccc(OCCN3CCCC3)cc2)nc1Nc1cccc(S(=O)(=O)NC(C)(C)C)c1`, the viability [1, 11] is reported as 95.4% (active), the viability [1, 12] is reported as 112% (inactive) and the viability [1, 13] is reported as 106% (inactive). For the same molecule, the viability [1, 14] was 122% (inactive), the viability [1, 15] was 99.2% (active) and the viability [1, 16] was 105% (inactive). The viability [1, 17] was 105% (inactive), the viability [1, 18] was 113% (inactive) and the viability [1, 19] was 81.7% (active). For the same molecule, the viability [1, 20] was 96.3% (active), the viability [1, 21] was 93.7% (active) and the viability [1, 22] was 84.4% (active). The viability [1, 23] was 78% (active), the viability [1, 24] was 88.7% (active) and the viability [1, 25] was 2.62% (active). The viability [1, 26] was 55.3% (active), the viability [1, 27] was 1.43% (active) and the viability [1, 28] was 2% (active).
In the case of `C[C@@H]1CN(Cc2ccc(F)cc2)[C@@H](C)CN1C(=O)c1cc2c(C(=O)C(=O)N(C)C)cn(C)c2cc1Cl`, the outcome [2] is reported as “inactive”, the outcome [3] is reported as “inactive” and the outcome [4] is reported as “inactive”. For the same molecule, the outcome [5] was “inactive”.
In the case of `O=c1ncn2nc(Sc3ccc(F)cc3F)ccc2c1-c1c(Cl)cccc1Cl`, the outcome [2] is reported as “inactive”, the outcome [3] is reported as “inactive” and the outcome [4] is reported as “inactive”. For the same molecule, the outcome [6] was “inactive”, the outcome [7] was “inactive” and the outcome [5] was “inactive”. The fold change ([8]; stronger effect = lower value, cell number ratio, induced over uninduced) was 0.89 (inactive), the fold change ([8]; measured here: relative caspase fold change +Dox/-Dox) was 1.87 and the cell count ([8]; measured here: total cells with miR-34 induction, stronger effect = lower value) was 6460. The cell count ([8]; measured here: total cells without miR-34 induction) was 7250, the z-score ([9]; MELAS cybrid survival, CellTiter-Glo 48 h, stronger effect = higher value) was -0.528 (inactive) and the z-score ([9]; Rieske KO mouse fibroblast survival, CellTiter-Glo 72 h) was 1.18.
With `CCC[C@H](Nc1nc(-c2ccc(NC(=O)NCC)c(OC)c2)ncc1C)c1cccnc1` the AC50 [2] was 132 nM (active), the AC50 [3] was 14.8 nM (active) and the AC50 [4] was 186 nM (active). The AC50 [10] was 118 nM (active), the AC50 [7] was 132 nM (active) and the viability ([1]; at 0.000305 µM, OCI-C5x cells, with rucaparib 10 µM, 100% = cells with rucaparib alone) was 92.2% (active). The viability ([1]; at 0.000305 µM, OCI-C5x cells, without rucaparib) was 101% (inactive), the viability ([1]; at 0.000305 µM, OCI-P5x cells, with rucaparib 20 µM, 100% = cells with rucaparib alone) was 107% (inactive) and the viability ([1]; at 0.000305 µM, OCI-P5x cells, without rucaparib) was 99.6% (active). The viability ([1]; at 0.00122 µM, OCI-C5x cells, with rucaparib 10 µM, 100% = cells with rucaparib alone) was 104% (inactive), the viability ([1]; at 0.00122 µM, OCI-C5x cells, without rucaparib) was 103% (inactive) and the viability ([1]; at 0.00122 µM, OCI-P5x cells, with rucaparib 20 µM, 100% = cells with rucaparib alone) was 103% (inactive). The viability ([1]; at 0.00122 µM, OCI-P5x cells, without rucaparib) was 97.7% (active), the viability ([1]; at 0.00488 µM, OCI-C5x cells, with rucaparib 10 µM, 100% = cells with rucaparib alone) was 104% (inactive) and the viability ([1]; at 0.00488 µM, OCI-C5x cells, without rucaparib) was 110% (inactive). For the same molecule, the viability ([1]; at 0.00488 µM, OCI-P5x cells, with rucaparib 20 µM, 100% = cells with rucaparib alone) was 100% (inactive), the viability ([1]; at 0.00488 µM, OCI-P5x cells, without rucaparib) was 90.5% (active) and the viability ([1]; at 0.0195 µM, OCI-C5x cells, with rucaparib 10 µM, 100% = cells with rucaparib alone) was 98.1% (active). For the same molecule, the viability ([1]; at 0.0195 µM, OCI-C5x cells, without rucaparib) was 30.6% (active), the viability [1, 11] was 85.4% (active) and the viability [1, 12] was 15.9% (active). The viability [1, 13] was 35.4% (active), the viability [1, 14] was 23.5% (active) and the viability [1, 15] was 51.3% (active). For the same molecule, the viability [1, 16] was 13% (active), the viability [1, 17] was 39.7% (active) and the viability [1, 18] was 22.5% (active). For the same molecule, the viability [1, 19] was 44.4% (active), the viability [1, 20] was 11% (active) and the viability [1, 21] was 38% (active). For the same molecule, the viability [1, 22] was 23.4% (active), the viability [1, 23] was 41.8% (active) and the viability [1, 24] was 9.8% (active). For the same molecule, the viability [1, 25] was 39.3% (active), the viability [1, 26] was 25.1% (active) and the viability [1, 27] was 50.6% (active). For the same molecule, the viability [1, 28] was 10.1% (active).
In the case of `CS(=O)(=O)Oc1ccc2c(NC(N)=O)c(C(=O)c3ccc(Cl)cc3Cl)oc2c1`, the outcome [2] is reported as “inactive”, the AC50 [3] is reported as 2350 nM (active) and the outcome [4] is reported as “inactive”. For the same molecule, the outcome [10] was “inactive”, the outcome [7] was “inactive” and the outcome [5] was “inactive”.
